# Columns and labels:
# Details in all cases: concentration: 1 μM, replicates: in singlicate; n = 1
# NEK3 = tested on: NEK3
# NEK4 = tested on: NEK4
# NEK5 = tested on: NEK5
# NEK6 = tested on: NEK6
# NEK7 = tested on: NEK7
# NEK9 = tested on: NEK9
# NIK = tested on: T1, NIK
# T1 construct: gene MAP3K14
# NIM1 = tested on: T2, NIM1
# T2 construct: gene MGC42105
# NLK = tested on: NLK
# OSR1 = tested on: T3, OSR1
# T3 construct: gene OXSR1
# PAK1 = tested on: PAK1
# PAK2 = tested on: PAK2
# PAK3 = tested on: PAK3
# PAK4 = tested on: PAK4
# PAK6 = tested on: PAK6
# PAK7 = tested on: PAK7
# PCTK1 = tested on: T4, PCTK1
# T4 construct: gene CDK16
# PCTK2 = tested on: T5, PCTK2
# T5 construct: gene CDK17
# PCTK3 = tested on: T6, PCTK3
# T6 construct: gene CDK18
# PDGFRA = tested on: PDGFRA
# 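Also: KINOMEscan kinase panel screen.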
Structure (SMILES),%Inh (NEK3) [%],%Inh (NEK4) [%],%Inh (NEK5) [%],%Inh (NEK6) [%],%Inh (NEK7) [%],%Inh (NEK9) [%],%Inh (NIK) [%],%Inh (NIM1) [%],%Inh (NLK) [%],%Inh (OSR1) [%],%Inh (PAK1) [%],%Inh (PAK2) [%],%Inh (PAK3) [%],%Inh (PAK4) [%],%Inh (PAK6) [%],%Inh (PAK7) [%],%Inh (PCTK1) [%],%Inh (PCTK2) [%],%Inh (PCTK3) [%],%Inh (PDGFRA) [%]
CNc1nccc(-c2c(-c3ccc(F)cc3)ncn2CCCN2CCOCC2)n1 [SB-222516],17,2,100,0,0,0,47,14,0,27,65,85,0,0,0,0,0,0,0,0
CC(C)(C)c1ccc(-n2cnc3c(N)ncnc32)cc1 [SKF-97263],0,19,10,0,16,14,0,9,26,16,9,0,22,0,0,0,0,0,30,13
CCc1nc(-c2cccc(C)c2)c(-c2ccnc(NC(=O)c3ccccc3)c2)s1,27,0,2,28,16,13,22,11,23,10,0,0,2,0,3,0,24,7,1,0
Cc1cccc(-c2nc(Nc3ccc4[nH]nnc4c3)c3ccccc3n2)n1 [GW867587],22,0,2,0,0,0,21,0,0,0,9,41,0,0,0,0,0,0,0,0
Fc1cccc(COc2ccc(Nc3ncnc4nn5ccccc5c34)cc2Cl)c1 [GW689066],0,0,0,0,0,4,0,13,7,3,15,15,8,15,0,0,0,0,0,0
Nc1nc(-c2ccc3c(N)n[nH]c3c2)cc(N2CCCCC2)n1 [GSK2228768],0,3,4,0,0,0,0,0,0,7,2,20,6,0,0,0,5,0,9,0
Cl.Cn1ccc(-c2cccc(Nc3ccnc4cc(-c5nccs5)ccc34)c2)n1 [GW525701],17,0,0,0,0,0,51,18,6,15,0,0,18,0,0,100,0,0,30,0
COc1ccc(Nc2nccc(N3CCC(NC(=O)c4cccc(NC(C)=O)c4)C3)n2)cc1 (centres unmarked) [GSK1379732],11,0,25,0,0,13,28,47,12,7,0,0,0,0,0,6,0,10,1,0
CC(C)N1CCC(n2cnc(-c3ccc(F)cc3)c2-c2ccnc(N)n2)CC1 [SB-223132],33,0,3,8,0,0,0,0,49,0,19,23,0,26,0,0,0,0,7,0
O=C(Nc1ccccc1F)NC1CCN(c2ccnc(Nc3ccc(F)cc3)n2)C1 (centres unmarked) [GSK1379722],4,9,12,0,0,0,14,15,17,0,2,16,0,0,0,0,6,0,18,0
O=C(Nc1n[nH]c2nc(-c3ccco3)c(Br)cc12)c1ccc(CN2CCCC2)cc1.O=C(O)[C@H](O)[C@@H](O)C(=O)O [SB-742352],0,0,0,0,10,0,0,0,0,0,0,7,0,0,0,0,0,11,0,50
Nc1nc(-c2ccccn2)c(-c2ccnc3ccccc23)s1 [GW548057],8,0,20,0,0,0,22,38,30,8,0,0,0,0,1,26,0,18,16,1
C[C@H]1CC[C@@H](C(=O)Nc2ccccc2)CN1c1cc(-c2ccc3c(N)n[nH]c3c2)nc(N)n1 [GSK2283293],1,1,0,0,0,7,0,12,0,11,0,3,0,0,0,0,0,0,12,0
Fc1cccc(COc2ccc(Nc3ncnc4cc[nH]c34)cc2Cl)c1,12,3,16,11,9,10,9,48,0,21,30,35,10,26,0,22,5,48,10,22
Oc1ccc2ncnc(Nc3ccc(OCc4ccccc4)cc3)c2c1 [GI262866],0,0,7,0,1,10,8,7,7,0,22,29,87,0,0,0,10,0,13,0
CN1c2ccc(-c3ccc(C(=O)NCCO)cc3)cc2-c2[nH]ncc2S1(=O)=O,45,0,0,0,0,8,37,0,0,0,12,32,20,35,7,16,0,28,0,35
CN1CCC(n2cnc(-c3ccc(F)cc3)c2-c2ccnc(NC3CCNCC3)n2)CC1 [SB-229482],9,0,0,12,1,21,0,54,52,0,0,14,13,8,11,10,0,0,10,11
Nc1nccc2scc(-c3ccc4c(c3)CCN4C(=O)Cc3cc(F)ccc3F)c12 [GSK2587663],0,9,6,0,0,4,0,18,2,5,1,0,19,0,0,0,0,0,20,0
Cl.Fc1ccccc1COc1ccc(Nc2ncnc3ccc(-c4nnc(C(F)(F)F)o4)cc23)cc1Cl [GW424170],0,0,4,0,0,0,10,0,0,0,0,0,0,0,0,10,0,0,17,0
